From PubChem BioAssay
For part of these data: Entries with a potency or affinity are not part of this list. Calls of active or inactive are those of the source.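 Rule for the calls, unless noted: active = primary screen active and over 50% activation in each of two duplicate runs; inactive = the rest.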

Legend:
[1] = system: TRPC4 beta (transient receptor potential cation channel C4), mouse; experiment: TRPC4 cation channel opening, retest – cell-based, Fluo4 calcium, HEK293 TRPC4beta/mu-opioid, duplicates, 10 µM, confirmation (AID 2426;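 active = fluorescence ratio normalized to control raised more than 50% in primary screen plus both repeat runs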); conditions: Fluo4 calcium fluorescence, at 10 µM; stronger effect = higher value
[2] = system: transient receptor potential cation channel C4 beta (TRPC4), mouse; experiment: TRPC4 cation channel opening, second retest – cell-based, second round, Fluo4, HEK293 TRPC4beta/mu-opioid, 1 µM, confirmation (AID 2461); conditions: Fluo4 calcium fluorescence, at 1 µM; stronger effect = higher value
[3] = system: TRPC4 (transient receptor potential cation channel C4 beta), mouse; experiment: potentiation of DAMGO EC20 TRPC4 response – cell-based, second round, Fluo-4, HEK293 TRPC4beta/mu-opioid, 1 µM, confirmation (AID 2554;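 active = primary screen hit whose fluorescence ratio, in both repeats, exceeds the weak agonist control mean by 3 SD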); conditions: DAMGO EC20, Fluo-4 calcium flux, at 1 µM; stronger effect = higher value
[4] = system: TRPC4 beta (transient receptor potential cation channel C4), mouse; experiment: potentiation of DAMGO EC20 TRPC4 response – cell-based, Fluo-4, HEK293 TRPC4beta/mu-opioid, confirmation (AID 2555;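 active = primary screen hit whose calcium fluorescence ratio, in both repeats, exceeds the weak agonist control mean by 3 SD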); conditions: DAMGO EC20, Fluo-4 calcium flux, at 10 µM; stronger effect = higher value
[5] = target: Short transient receptor potential channel 4 (Mus musculus) (UniProt Q9QUQ5); experiment: blockers of DAMGO-evoked TRPC4 calcium flux – cell-based, Fluo4, HEK293 TRPC4beta/mu-opioid, confirmation (AID 2636;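 active = calcium signal cut by more than 3 SD below the full-agonist control yet still positive, in both repeats and the earlier primary screen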); conditions: at 10 µM; stronger effect = higher value
[6] = target: Short transient receptor potential channel 4 (Mus musculus) (UniProt Q9QUQ5); experiment: blockers of DAMGO-evoked TRPC4 calcium flux – cell-based, second round, Fluo4, HEK293 TRPC4beta/mu-opioid, 1 µM, confirmation (AID 2637;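 active = calcium signal ratio cut to more than 3 SD under the fully stimulated control mean yet still positive, in both repeats and the primary screen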); conditions: at 1 µM; stronger effect = higher value
[7] = target: Short transient receptor potential channel 4 (Mus musculus) (UniProt Q9QUQ5); experiment: calcium entry via TRPC4 opening agents – cell-based, HEK293 TRPC4/mu-opioid, Fluo-4 calcium, dose response (AID 434937;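 active = primary screen activator hit with a dose response curve and TRPC4 channel activation at any tested dose; inactive = no activation, no dose response, or not a primary hit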)
[8] = target: Short transient receptor potential channel 4 (Mus musculus) (UniProt Q9QUQ5); experiment: potentiation of DAMGO-evoked TRPC4 calcium signal – cell-based, HEK293 TRPC4/mu-opioid, Fluo-4 calcium, EC20 DAMGO, dose response (AID 434941;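 active = earlier screen potentiator hit that boosts the TRPC4 ion channel at some dose, with a dose response; inactive = no potentiation, no dose response, or not a prior hit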;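 note: calcium entry triggered by an EC20 dose of DAMGO at the co-expressed mu-opioid receptor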)
[9] = target: Short transient receptor potential channel 4 (Mus musculus) (UniProt Q9QUQ5); experiment: block of DAMGO-driven TRPC4 calcium entry – cell-based, HEK293 TRPC4/mu-opioid, Fluo-4 calcium, dose response (AID 434942;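 active = primary screen inhibitor hit that blocks the TRPC4 channel at some tested dose, yielding a dose curve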)
[10] = target: Short transient receptor potential channel 6 (Mus musculus) (UniProt Q61143); experiment: TRPC6 blockade by TRPC4 inhibitor hits – cell-based, HEK293, membrane potential dye, duplicate, selectivity assay for TRPC4 inhibitor project, confirmation (AID 434948;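 active = active in primary screen and both duplicates, each dropping signal beyond three positive-control SD with fluorescence still positive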); conditions: HEK293 TRPC6, membrane potential dye fluorescence, at 10 µM, stimulated with maximal-effect acetylcholine; stronger effect = higher value
[11] = target: Short transient receptor potential channel 6 (Mus musculus) (UniProt Q61143); experiment: TRPC6 opening by TRPC4 activator hits – cell-based, HEK293, membrane potential dye, duplicate, selectivity assay for TRPC4 activator project, confirmation (AID 434950;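 active = membrane potential signal rise above negative control mean plus 3 SD in both duplicates, also active in the earlier TRPC4 screen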); conditions: HEK293 TRPC6, membrane potential fluorescence, at 10 µM; activation: stronger effect = higher value; outcome: activation
[12] = target: Short transient receptor potential channel 6 (Mus musculus) (UniProt Q61143); experiment: positive modulators of mouse TRPC6 channel – HEK293 cells, membrane potential dye, duplicate, selectivity assay for TRPC4 potentiator project, confirmation (AID 434952;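 active = compound raising the membrane signal above positive-control mean plus 3 SD in both repeats, and a primary screen hit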); conditions: HEK293 TRPC6, membrane potential dye fluorescence, at 10 µM, maximal acetylcholine added after compound; stronger effect = higher value
[13] = target: Short transient receptor potential channel 4 (Mus musculus) (UniProt Q9QUQ5); experiment: calcium flux activators in TRPC4/5HT1a cells, counter-screen for TRPC4 activator project, cell-based, second counter screen, HEK293 TRPC4/5HT1a, Fluo-4 (AID 434977;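 active = calcium signal rise above buffer-control mean plus 5 SD in both duplicates, and also a hit in the primary screen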); conditions: Fluo-4 calcium flux, at 10 µM; stronger effect = higher value
[14] = serotonin-gated TRPC4 signal block – cell-based, second counter screen, HEK293 TRPC4/5HT1a, Fluo-4, counter-screen for TRPC4 inhibitor project, confirmation (AID 434978;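 active = primary screen active whose calcium signal fell more than 3 SD beyond the full-serotonin control mean in both duplicate plates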;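 for outcome: serotonin given first at submaximal then at maximal dose after compound preincubation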); conditions: Fluo-4 calcium flux, at 10 µM, serotonin added to trigger calcium flux; stronger effect = higher value
[15] = system: TRPC4 (mouse), co-expressed with 5HT1a in HEK293; experiment: enhancement of serotonin-evoked TRPC4 response – cell-based, second counter screen, HEK293 TRPC4/5HT1a, Fluo-4, counter-screen for TRPC4 potentiator project, confirmation (AID 434979;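 active = signal rise over 3 SD above mean of control wells given weak agonist, in both repeats and first screen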); conditions: Fluo-4 calcium flux, at 10 µM, serotonin added at its EC20 dose; stronger effect = higher value
[16] = nonspecific calcium rise without TRPC4 – cell-based, HEK293 mu-opioid receptor line, counter-screen for TRPC4 activator project, confirmation (AID 449723;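 active = hit in primary screen, with calcium signal over 5 SD above buffer well mean in both duplicates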;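 note: counter screen cells carry the mu-opioid receptor alone and lack TRPC4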); conditions: HEK293 mu-opioid cells, Fluo-4 calcium fluorescence, at 10 µM; stronger effect = higher value
[17] = nonspecific potentiation of DAMGO calcium response – cell-based, HEK293 mu-opioid receptor line, counter-screen for TRPC4 allosteric potentiator project, confirmation (AID 449724;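 active = calcium signal rise more than 3 SD above the low-dose agonist control mean, in both duplicate plates and the primary screen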); conditions: HEK293 mu-opioid receptor cells, Fluo-4 calcium flux, at 10 µM, compound added before EC20 DAMGO stimulus; stronger effect = higher value

Short transient receptor potential channel 6 (Mus musculus), sequence (Q61143 whole entry, looked up): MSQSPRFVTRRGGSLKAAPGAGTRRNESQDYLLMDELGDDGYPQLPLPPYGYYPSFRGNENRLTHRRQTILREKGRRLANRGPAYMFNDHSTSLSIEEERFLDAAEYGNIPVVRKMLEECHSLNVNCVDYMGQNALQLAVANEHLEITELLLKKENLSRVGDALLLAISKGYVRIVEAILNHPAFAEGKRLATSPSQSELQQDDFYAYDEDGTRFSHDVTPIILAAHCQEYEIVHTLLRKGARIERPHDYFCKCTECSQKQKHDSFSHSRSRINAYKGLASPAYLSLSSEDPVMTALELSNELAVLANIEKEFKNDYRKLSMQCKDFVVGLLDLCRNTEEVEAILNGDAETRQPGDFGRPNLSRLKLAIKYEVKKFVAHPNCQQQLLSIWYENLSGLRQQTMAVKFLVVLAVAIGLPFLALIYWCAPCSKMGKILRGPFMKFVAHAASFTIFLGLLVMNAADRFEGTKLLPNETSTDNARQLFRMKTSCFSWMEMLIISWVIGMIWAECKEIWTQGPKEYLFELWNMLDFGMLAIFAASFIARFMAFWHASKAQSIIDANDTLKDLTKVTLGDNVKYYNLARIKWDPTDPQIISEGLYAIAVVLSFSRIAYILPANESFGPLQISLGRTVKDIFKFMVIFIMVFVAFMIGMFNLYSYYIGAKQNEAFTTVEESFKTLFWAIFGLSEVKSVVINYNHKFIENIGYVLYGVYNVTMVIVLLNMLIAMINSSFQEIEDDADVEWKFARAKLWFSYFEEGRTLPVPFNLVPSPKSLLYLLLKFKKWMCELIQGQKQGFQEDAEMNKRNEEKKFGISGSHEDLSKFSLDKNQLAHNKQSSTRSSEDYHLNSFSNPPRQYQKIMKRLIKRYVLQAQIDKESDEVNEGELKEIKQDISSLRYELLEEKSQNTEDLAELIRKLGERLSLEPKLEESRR
Short transient receptor potential channel 4 (Mus musculus), sequence (Q9QUQ5 whole entry, looked up): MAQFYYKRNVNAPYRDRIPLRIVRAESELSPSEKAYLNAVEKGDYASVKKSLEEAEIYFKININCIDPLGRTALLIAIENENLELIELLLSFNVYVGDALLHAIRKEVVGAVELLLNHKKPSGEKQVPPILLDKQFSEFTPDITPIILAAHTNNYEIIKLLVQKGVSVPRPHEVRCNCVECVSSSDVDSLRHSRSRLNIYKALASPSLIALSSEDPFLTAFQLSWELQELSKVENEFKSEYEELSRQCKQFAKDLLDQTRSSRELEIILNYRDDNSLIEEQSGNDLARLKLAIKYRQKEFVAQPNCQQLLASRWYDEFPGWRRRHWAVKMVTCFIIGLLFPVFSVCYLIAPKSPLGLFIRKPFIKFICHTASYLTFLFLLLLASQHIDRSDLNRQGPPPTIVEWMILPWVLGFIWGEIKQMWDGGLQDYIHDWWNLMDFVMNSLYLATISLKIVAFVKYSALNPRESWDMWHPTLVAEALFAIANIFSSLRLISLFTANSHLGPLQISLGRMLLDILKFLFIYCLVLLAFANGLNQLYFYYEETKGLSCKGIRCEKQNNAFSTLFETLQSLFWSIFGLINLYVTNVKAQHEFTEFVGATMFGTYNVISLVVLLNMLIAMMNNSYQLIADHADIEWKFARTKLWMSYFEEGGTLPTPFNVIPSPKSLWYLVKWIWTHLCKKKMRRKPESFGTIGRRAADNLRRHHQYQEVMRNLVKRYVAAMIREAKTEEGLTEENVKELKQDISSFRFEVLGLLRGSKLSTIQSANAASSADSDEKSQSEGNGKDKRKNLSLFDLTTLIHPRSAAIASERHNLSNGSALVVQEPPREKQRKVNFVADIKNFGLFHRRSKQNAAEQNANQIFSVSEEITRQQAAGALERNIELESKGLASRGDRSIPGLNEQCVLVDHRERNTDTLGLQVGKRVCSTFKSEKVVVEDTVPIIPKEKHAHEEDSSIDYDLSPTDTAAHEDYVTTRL

CCOc1cc2[nH]c(=S)n(C3CC3)c(=O)c2cc1OCC
inactive: outcome [1] | outcome [2] | outcome [3] | outcome [4] | outcome [5] | outcome [6] | outcome [7] | outcome [8] | outcome [9] | outcome [10] | outcome [11] | outcome [12] | outcome [13] | outcome [14] | outcome [15] | outcome [16] | outcome [17]

CCSc1ccccc1C(=O)NCCc1ccccc1
inactive: outcome [1] | outcome [2] | outcome [3] | outcome [4] | outcome [5] | outcome [6] | outcome [7] | outcome [8] | outcome [9] | outcome [10] | outcome [11] | outcome [12] | outcome [13] | outcome [14] | outcome [15] | outcome [16] | outcome [17]

CCCc1ccc(OCc2ccc(C(=O)N3CCCC3)o2)cc1
inactive: outcome [1] | outcome [2] | outcome [3] | outcome [5] | outcome [6] | outcome [7] | outcome [8] | outcome [9] | outcome [10] | outcome [11] | outcome [12] | outcome [13] | outcome [14] | outcome [16] | outcome [17]
active: potentiation [4] 23% | potentiation [15] 31.2%

N=c1c(C(=O)NCC2CCCO2)cc2c(=O)n3ccccc3nc2n1Cc1ccc(Cl)cc1 (stereo not given)
inactive: outcome [1] | outcome [2] | outcome [3] | outcome [5] | outcome [6] | outcome [7] | outcome [8] | outcome [9] | outcome [10] | outcome [11] | outcome [12] | outcome [13] | outcome [14] | outcome [16] | outcome [17]
active: potentiation [4] 57% | potentiation [15] 61%

C/C=C/Cn1c(SCCCc2ccccc2)nc2c1c(=O)[nH]c(=O)n2C
active: potentiation [3] 12% | potentiation [4] 27% | potentiation [15] 88.5%
inactive: outcome [1] | outcome [2] | outcome [5] | outcome [6] | outcome [7] | outcome [8] | outcome [9] | outcome [10] | outcome [11] | outcome [12] | outcome [13] | outcome [14] | outcome [16] | outcome [17]

CCCCNc1c(-c2ccc(SC(C)CC)c(OC)c2)nc2ccc(C)cn12 (stereo not given)
inactive: outcome [1] | outcome [2] | outcome [3] | outcome [4] | outcome [5] | outcome [6] | outcome [7] | outcome [8] | outcome [9] | outcome [10] | outcome [11] | outcome [12] | outcome [13] | outcome [14] | outcome [15] | outcome [16] | outcome [17]

CC1CCN(CC(O)COCCC23CC4CC(CC(C4)C2)C3)CC1 (stereo not given)
inactive: outcome [1] | outcome [2] | outcome [3] | outcome [4] | outcome [5] | outcome [6] | outcome [7] | outcome [8] | outcome [9] | outcome [10] | outcome [11] | outcome [12] | outcome [13] | outcome [14] | outcome [15] | outcome [16] | outcome [17]

CC(=O)c1ccc(N2CCN(c3ccc(S(=O)(=O)NCCCN(C)C)cc3[N+](=O)[O-])CC2)cc1
inactive: outcome [1] | outcome [2] | outcome [5] | outcome [6] | outcome [7] | outcome [8] | outcome [9] | outcome [10] | outcome [11] | outcome [12] | outcome [13] | outcome [14] | outcome [16] | outcome [17]
active: potentiation [3] 12% | potentiation [4] 19% | potentiation [15] 14.6%

C(=N\N(Cc1ccccc1)c1ccccc1)/c1cccnc1
active: inhibition [5] 63% | inhibition [14] 40.3%
inactive: outcome [1] | outcome [2] | outcome [3] | outcome [4] | outcome [6] | outcome [7] | outcome [8] | outcome [9] | outcome [10] | outcome [11] | outcome [12] | outcome [13] | outcome [15] | outcome [16] | outcome [17]

COC(=O)[C@@]12CCCN1[C@H](c1ccc(-c3ccc(OC)cc3)cc1)[C@@H]1C(=O)N(C)C(=O)[C@@H]12
inactive: outcome [1] | outcome [2] | outcome [3] | outcome [5] | outcome [6] | outcome [7] | outcome [8] | outcome [9] | outcome [10] | outcome [11] | outcome [12] | outcome [13] | outcome [14] | outcome [16] | outcome [17]
active: potentiation [4] 32% | potentiation [15] 111%

CN(C)c1ccc(C(=S)N2CCN(c3ccc([N+](=O)[O-])cc3)CC2)cc1
inactive: outcome [1] | outcome [2] | outcome [3] | outcome [4] | outcome [5] | outcome [6] | outcome [7] | outcome [8] | outcome [9] | outcome [10] | outcome [11] | outcome [12] | outcome [13] | outcome [14] | outcome [16] | outcome [17]
active: potentiation [15] 8.7%

COc1ccc(CCN(C)C(=O)c2cc(S(=O)(=O)N3CCCCC3)ccc2Cl)cc1OC
inactive: outcome [1] | outcome [2] | outcome [3] | outcome [4] | outcome [5] | outcome [6] | outcome [7] | outcome [8] | outcome [9] | outcome [10] | outcome [11] | outcome [12] | outcome [13] | outcome [14] | outcome [15] | outcome [16] | outcome [17]

Cc1ccc(-c2c(C(=O)N/N=C/c3ccc(OC(C)C)cc3)nnn2-c2nonc2N)cc1
inactive: outcome [1] | outcome [2] | outcome [3] | outcome [4] | outcome [5] | outcome [6] | outcome [7] | outcome [8] | outcome [9] | outcome [10] | outcome [11] | outcome [12] | outcome [13] | outcome [14] | outcome [16] | outcome [17]
active: potentiation [15] 19.3%

O=C(Nc1nc2c(s1)CN(Cc1ccccc1)CC2)c1c(F)cccc1F
active: potentiation [4] 10% | potentiation [15] 14%
inactive: outcome [1] | outcome [2] | outcome [3] | outcome [5] | outcome [6] | outcome [7] | outcome [8] | outcome [9] | outcome [10] | outcome [11] | outcome [12] | outcome [13] | outcome [14] | outcome [16] | outcome [17]

CC(C)Cn1c(CN2CCN(C)C(CCO)C2)nc2ccccc21 (stereo not given)
inactive: outcome [1] | outcome [2] | outcome [3] | outcome [4] | outcome [5] | outcome [6] | outcome [7] | outcome [8] | outcome [9] | outcome [10] | outcome [11] | outcome [12] | outcome [13] | outcome [14] | outcome [15] | outcome [16] | outcome [17]
